57 compounds from PubChem BioAssay AID1476 (National Center for Advancing Translational Sciences (NCATS), 2009) can be followed below.

Structures are written as SMILES. Where “and” joins values, the source holds several entries; their conditions need not be identical. Equal values may be shown once. Screen size: about 200,000 compounds; about 4,500 (2.2%) were called active. Not shown: some 12% with an inconclusive outcome. The sample holds actives, similar compounds and a random draw of the others, so the mix is not that of the screen. A number with no mark means an inactive call. Calls follow the shape of the dose curve; as a rule, active = well fitted inhibition curve with a large enough effect; inconclusive = small, poorly fitted or top-dose-only effect, or effect the other way; inactive = flat fitted curve, though single readings scatter.
Potency is read from the fitted curve at half-maximal effect.

Cruzipain (Trypanosoma cruzi), sequence (P25779 123-467 limits assumed): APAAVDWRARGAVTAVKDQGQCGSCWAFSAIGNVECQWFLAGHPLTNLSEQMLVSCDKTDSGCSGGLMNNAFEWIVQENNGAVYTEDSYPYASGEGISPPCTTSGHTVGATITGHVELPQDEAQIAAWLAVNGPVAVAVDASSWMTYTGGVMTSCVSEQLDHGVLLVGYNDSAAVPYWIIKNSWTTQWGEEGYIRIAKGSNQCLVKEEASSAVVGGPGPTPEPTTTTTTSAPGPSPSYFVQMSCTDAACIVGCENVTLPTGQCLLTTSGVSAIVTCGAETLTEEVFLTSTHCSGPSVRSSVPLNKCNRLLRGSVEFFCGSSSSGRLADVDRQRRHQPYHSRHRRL

The target in this test is Cruzipain (Trypanosoma cruzi) (UniProt P25779). The experiment in a line: qHTS Assay for Promiscuous and Specific Inhibitors of Cruzain (without detergent). Also: nearly all actives have a fitted effect of over 40% in size. The note with it: purified cruzain, Z-FR-AMC fluorescence, no detergent. Here is the method:
Cruzain is a cysteine protease from the tropical parasite Trypanosoma cruzi. Dual qHTS experiment was performed against the NCGC compound collection in order to 1) identify novel inhibitors of the enzyme and 2) profile the compound collection for promiscuous inhibitors operating via colloidal aggregation (by performing detergent-free and detergent-containing comparison screens). Cruzain was assayed by the use of fluorogenic coumarin-based substrate Z-FR-AMC: proteolytic cleavage releases AMC, whose fluorescence is measured at 360 nm excitation and 450 nm emission. Purified cruzain was supplied by the labs of Prof. James McKerrow and Brian Shoichet, UC San Francisco.
This assay had 0.00005% Triton X-100 concentration. See also releated assay "qHTS Assay for Promiscuous and Specific Inhibitors of Cruzain (with detergent)" with 0.01% Triton X-100.
See following references for additional details:
Assay Provider: Shoichet, Brian; University of California, San Fancisco
Screening Center PI: Austin, C.P.
Screening Center: NIH Chemical Genomics Center [NCGC]
Buffer: 100 mM Sodium Acetate, pH 5.5, 5 mM DTT, Triton X-100 concentration: 0.01%.
Buffer in columns 3 and 4 as negative control (no enzyme).
Substrate solution: 2 uM final concentration of Z-FR-AMC (catalog number I-1160, Bachem) dispensed throughout the plate.
Enzyme: 1.5 nM Cruzain final concentration in columns 1, 2, 5-48. Column 1 is neutral (100% activity). Column 2 contained titration of covalent inhibitor K11777, starting concentration 1 mM, then 1:2 dilution in duplicate).
Three uL of enzyme or buffer were dispensed to 1536-well Greiner black solid bottom plates. Compounds and controls (23 nL) were transferred via Kalypsys PinTool. The plates were incubated for 15 min at room temperature, and then 1 uL of substrate solution was added to start the reaction. The plates were immediately transferred to and read 4 times every 30 seconds for 2 min on ViewLux High-throughput CCD imager (Perkin-Elmer) using 360 nm excitation and 450 nm emission fluorescence protocol. The fluorescence intensity difference between the third and the first time points (time lapse of 60 seconds) was used to compute reaction progress.
Take `CC(C)(C)n1nnnc1C(c1ccc2ncccc2c1)N1CCSCC1` (configuration not stated): the Potency is 7.94 µM (active).
For the compound `C=CCNC(=S)N/N=C/c1ccc(OCc2ccccc2)cc1`, the max response, negative = inhibition was -2.25%.
The same measure, in the same setting: for `CC(C)CNS(=O)(=O)c1ccc(OCC(=O)Nc2ccc3c(c2)OCO3)c(Cl)c1` the value was -2.91%.
On the same count and under the same terms, for `N#CC1=C(SCc2ccccc2)NC(=O)C(C#N)C12CCCC2` (configuration not stated) the value was -1.74%; for `COc1ccc(C(=O)NNS(=O)(=O)c2ccc(C)cc2)cc1`, -9.3%.
Turning to `COc1ccccc1/C=C/C1=NC(=C\N(C)C)/C(=O)O1`, the max response, negative = inhibition is -2%.
On the same count and under the same terms, next, `COc1ccc(C(=O)Nc2ncc3c(n2)-c2ccccc2CC3)cc1`: -8%; `Cc1ccc(C)c(NC(=O)C(OC(=O)c2ccc(C)s2)c2ccccc2)c1` (configuration not stated): 12.2%.
For `CN(c1ccccc1)c1ccc(/C=c2\s/c(=C(/C#N)C(=O)C(C)(C)C)n(Cc3ccco3)c2=O)cc1`, the Potency is 3.16 µM (active).
For `Cc1nc2cnc(Nc3ccccc3)nc2n(Cc2ccc(F)cc2)c1=O`, the max response, negative = inhibition was -10.9%.
Still for that read-out and setting: next, `Cc1ccc(-c2ccc(CCC(=O)O)n2-c2ccc(C(N)=O)cc2)cc1`: -3.67%; `CC(=O)c1c(O)c(C)c(O)c(Cc2c(O)c3c(c(C(=O)/C=C\c4ccccc4)c2O)OC(C)(C)C=C3)c1O`: 23.6%.
Consider `O=C(NCCS(=O)(=O)N1CCN(c2ccc(F)cc2)CC1)c1ccccc1Br`, for which the max response, negative = inhibition is -13%.
The same measure, in the same setting: next, `Cc1csc(NC(=S)Nc2cccc(Cl)c2)n1`: -0.724%.
For `CCc1nnc(NC(=O)CSc2nc3c(c(=O)n2-c2ccccc2OC)SCC3)s1`, the Potency is 12.6 µM (active).
`COC(=O)c1cn(-c2ccccc2)nc1-c1cccnc1`: the max response, negative = inhibition is 10.9%.
`Clc1ccccc1SCc1nc2ccccc2[nH]1`: the max response, negative = inhibition is -0.47%.
On the same count and under the same terms, next, `CCOC(=O)c1c(NC(=O)COc2cc(C)ccc2C(C)C)sc(C)c1C`: 8.07%.
On the same count and under the same terms, for `CC(C(=O)Nc1ccc(Cl)cc1Cl)N1CC=C(c2ccccc2)CC1` (configuration not stated) the value was 3.73%.
`C=CC(=O)c1ccc2ccccc2c1`: the Potency is 2.51 µM (active).
With `COc1ccccc1CSc1nc2ccccc2[nH]1`, the max response, negative = inhibition is 4.13%.
Still for that read-out and setting: next, `CC1CCc2noc(NC(=O)c3ccc([N+](=O)[O-])cc3)c2C1` (configuration not stated): 3.94%; `COc1cc(NS(=O)(=O)c2ccc3c(c2)OCC(C(=O)N2CCCC2)O3)cc(OC)c1` (configuration not stated): 1.72%; `COc1ccc(N2C(=O)NC(NS(=O)(=O)c3ccc(Cl)cc3)(C(F)(F)F)C2=O)cc1` (configuration not stated): -4.66%.
On to `CCN(CC)S(=O)(=O)c1ccc2c(c1)N(CC(=O)NCc1ccccc1)C(=O)CS2`, for which the max response, negative = inhibition was 1.54%.
Same read-out and setting: next, `CCOc1ccc(NC(=O)CSc2nc3ccccc3c(=O)n2Cc2cccs2)cc1`: -21.1%.
The same measure, in the same setting: for `CCc1ccccc1NC(=O)c1cc(-c2ccc3c(c2)OCO3)on1` the value was -1.06%; for `CCC(C)Nc1oc(-c2ccc(COc3ccc(Cl)cc3)o2)nc1C#N` (configuration not stated), 2.48%; for `CCOC(=O)c1cc2c(=O)n3ccccc3nc2n(CCCOC)c1=NC(=O)C(C)Oc1ccccc1` (configuration not stated), -4.02%.
`O=C(/C=C/c1ccccc1)Nc1nnc(SCC(=O)c2ccc3ccccc3c2)s1`: the Potency was 6.31 µM (active).
Regarding `COc1ccc(S(=O)(=O)c2c(Nc3ccc(C)cc3)sc(C(=O)c3ccc(C)cc3)c2N)cc1`, the Potency is 5.01 µM (active).
Consider `Cc1cc2[nH]ncc2cc1NC(=S)NC(=O)c1ccccc1`, for which the max response, negative = inhibition was 0.868%.
Same read-out and setting: for `Cc1ccc(CCNC(=O)c2ccc(CS(=O)(=O)Cc3cccc(C)c3)o2)cc1` the value was 19.9%; for `COc1ccc(C2=NN(C(=O)c3cccnc3)C(c3ccccc3)C2)cc1` (configuration not stated), 7.92%.
Same read-out and setting: next, `O=C(CCCN1C(=O)/C(=C/c2ccco2)SC1=S)Nc1ccccc1`: -9.58%; `O=C(Nc1nncs1)c1cccc(S(=O)(=O)N2CCCCC2)c1`: 0.0572%.
On the same count and under the same terms, next, `Cn1nc(-c2ccccc2)c(CSc2cccc(Cl)c2)c1Cl`: 2.52%.
Take `Cc1oc2ncnc(N3CCOCC3)c2c1C(=O)NCCc1ccccc1`: the max response, negative = inhibition was 3.49%.
On the same count and under the same terms, for `O=C(O)Cc1ccc(-c2ccccc2)cc1` the value was -11.7% and 9.66%.
Turning to `CC(C)c1ccc(NC(=O)Cn2nnc(C(=O)NCCc3ccccc3)c2N)cc1`, the Potency is 3.16 µM (active).
Regarding `Cc1ccc(Nc2nc(-c3sc(NC(=O)c4ccccc4)nc3C)cs2)cc1`, the Potency was 31.6 µM (active).
Regarding `COc1ccc(OC(C)C(=O)NCCc2nc3ccccc3[nH]2)cc1` (configuration not stated), the max response, negative = inhibition is -6.55%.
On the same count and under the same terms, next, `COc1cccc(NC(=O)Cn2c(=O)cc(C)c3c(C)nn(-c4cccc(F)c4)c32)c1`: -8.29%.
Same read-out and setting: for `CCCCOc1ccc(NC(=O)c2cc3c(n(-c4ccc(Cl)cc4)c2=O)CCCC3=O)cc1` the value was 7.21%; for `Cc1ccc(C(=O)N2c3ncnn3C3(CCCCC3)[C@@H]3CCCC[C@@H]32)cc1`, 9.53%.
Turning to `CSc1ccc(CCNC(=O)C2CCN(c3nnc(-n4cccc4)s3)CC2)cc1`, the Potency was 31.6 µM (active).
For `O=C(Nc1ccc(Cl)c(Cl)c1)N1CC=C(c2ccccc2)CC1`, the Potency is 31.6 µM (active).
For the compound `Cc1ccc2nc(/C(C#N)=C/c3ccc(-c4ccc(C(=O)OC(C)C)cc4)o3)[nH]c2c1`, the Potency was 12.6 µM (active).
As to `COc1ccc(CCNc2nc(-c3ccc(Cl)cc3)cc(C(F)(F)F)n2)cc1OC`, the max response, negative = inhibition was -3.01%.
On the same count and under the same terms, for `Cc1ccc(Cn2c(C)c3cnn(CC(=O)NCc4ccccc4)c(=O)c3c2C)cc1` the value was -6.45%; for `Cc1cc(Br)ccc1NC(=O)Cn1cnc2sc(C)c(S(=O)(=O)N3CCN(C)CC3)c2c1=O`, -2.69%; for `CCOC(=O)c1c(C)oc2nc(C)nc(N(CC(C)C)CC(C)C)c12`, -3.29%.
In the case of `Cc1ccc(-c2nc3ccccc3[nH]2)cc1NC(=O)c1sc2ccccc2c1Cl`, the Potency is 7.94 µM (active).
For `CC1(C)CC(=O)c2c(n(S(=O)(=O)c3ccccc3)c3ccc(NS(=O)(=O)c4ccccc4)cc23)C1`, the Potency was 31.6 µM (active).
Turning to `O=C(COc1ccc(/C=N/NC(=O)c2ccc(O)cc2)cc1)Nc1ccc([N+](=O)[O-])cc1`, the max response, negative = inhibition is -9.42%.
Same read-out and setting: for `CCOC(=O)c1oc2ccc(S(=O)(=O)n3nc(-c4ccccc4OC)cc3N)cc2c1C` the value was -16.2%.
Still for that read-out and setting: next, `CCCc1cc(=O)[nH]c(SCC(=O)OCc2ccccc2)n1`: -0.512%.
